Measured values as given in PubChem BioAssay AID504339 (National Center for Advancing Translational Sciences (NCATS), 2011).
Where “and” joins values, the source holds several entries; their conditions need not be identical. Equal values may be shown once. The whole screen tested about 390,000 compounds, of which about 17,000 (4.4%) were called active. About 8% were inconclusive and are not listed. The call rests on the fitted dose curve; in most records, active means well fitted inhibition curve with a large enough effect; inconclusive means small, poorly fitted or top-dose-only effect; inactive means no such curve, though single readings can be large or run the other way. The list comes from a sample in which actives are over-represented; it also holds similar structures and randomly drawn compounds. More than one record can exist for a structure, and the calls need not agree.

These molecules were tested against Lysine-specific demethylase 4A (Homo sapiens) (UniProt O75164) (assay: qHTS Assay for Inhibitors of JMJD2A-Tudor Domain). Settings: AlphaScreen JMJD2A-Tudor / H3K4me3 peptide binding; series mostly up to 114 µM; activity change, negative = inhibition: at the top concentration.
Chain of Lysine-specific demethylase 4A (Homo sapiens) (O75164 whole entry, looked up, the tested form may be a part): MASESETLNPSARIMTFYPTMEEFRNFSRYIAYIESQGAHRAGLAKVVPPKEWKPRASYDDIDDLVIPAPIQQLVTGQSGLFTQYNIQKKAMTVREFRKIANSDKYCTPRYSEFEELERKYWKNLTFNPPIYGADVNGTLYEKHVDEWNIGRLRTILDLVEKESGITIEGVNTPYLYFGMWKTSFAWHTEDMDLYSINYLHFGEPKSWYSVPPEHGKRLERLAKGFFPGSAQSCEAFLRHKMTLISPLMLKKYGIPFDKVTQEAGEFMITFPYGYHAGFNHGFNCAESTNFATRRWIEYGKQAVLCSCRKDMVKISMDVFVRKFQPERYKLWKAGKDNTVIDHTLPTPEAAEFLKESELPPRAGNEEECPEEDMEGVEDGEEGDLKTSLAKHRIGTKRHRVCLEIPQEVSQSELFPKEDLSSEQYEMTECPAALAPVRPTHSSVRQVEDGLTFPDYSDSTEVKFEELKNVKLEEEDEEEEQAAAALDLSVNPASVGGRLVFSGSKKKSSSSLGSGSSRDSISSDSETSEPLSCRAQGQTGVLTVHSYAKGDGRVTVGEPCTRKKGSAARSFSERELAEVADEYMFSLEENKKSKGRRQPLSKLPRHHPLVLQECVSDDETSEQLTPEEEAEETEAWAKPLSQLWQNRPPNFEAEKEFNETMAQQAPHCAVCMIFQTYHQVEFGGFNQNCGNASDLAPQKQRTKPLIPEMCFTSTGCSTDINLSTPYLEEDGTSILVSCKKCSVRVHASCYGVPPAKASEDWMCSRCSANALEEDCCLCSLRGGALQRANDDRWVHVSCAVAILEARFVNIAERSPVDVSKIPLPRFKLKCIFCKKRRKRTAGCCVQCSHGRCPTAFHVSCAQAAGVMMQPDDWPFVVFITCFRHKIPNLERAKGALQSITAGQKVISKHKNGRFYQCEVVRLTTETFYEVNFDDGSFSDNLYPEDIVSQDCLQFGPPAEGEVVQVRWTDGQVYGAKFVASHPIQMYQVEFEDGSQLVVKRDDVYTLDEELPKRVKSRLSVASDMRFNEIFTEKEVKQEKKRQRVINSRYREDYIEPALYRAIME
Further: nearly all actives have a fitted effect of over 50% in size.
On the % scale 0 is the no-effect control and ±100 the full control effect; potency means the concentration at half of the fitted maximal effect.

Compound	activity change, negative = inhibition	Potency
COc1ccc(C(=O)N2CCC(c3nc4ccccc4o3)CC2)cc1	-8.61% (inactive)	
CCc1ccc2ncc3c(-c4ccc(C)cc4)nn(CC(=O)NCc4ccccc4)c3c2c1	-23.7% (inactive)	
Cc1ccc2nc(COc3ccccc3NC(=O)Nc3ccc(F)c(Cl)c3)cc(=O)n2c1	-14.3% (inactive)	
COc1ccc(Br)cc1CNC(=O)c1cc(=O)[nH]c2ccc(S(=O)(=O)N3CCCC3)cc12	-9.79% (inactive)	
Cc1cccc(Nc2nc(C)nc(N)c2S(=O)(=O)c2ccccc2)c1	-11.2% (inactive)	
COc1ccc(CCNc2ncnc3onc(-c4ccc(Cl)cc4)c23)c(OC)c1	3.24% (inactive)	
COc1cc(NC(=O)c2nn(-c3ccc(C)cc3)c(=O)c3c2c2ccccc2n3C)cc(OC)c1OC	-17% (inactive)	
COc1ccc(Cn2c(=O)[nH]c3cc(C(=O)N4CCN(C(=O)c5ccco5)CC4)ccc3c2=O)cc1	-15.6% (inactive)	
COc1ccc(NC(C)=O)cc1NC(=O)CN1CCN(c2ccc(F)cc2)CC1	-16.2% (inactive)	
Cc1c(CNC(C)c2ccccc2)c(C(=O)O)c(C)n1Cc1c(F)cccc1Cl (stereo not drawn)	-32.2% (inactive)	
COCCNCCOCCOc1cccc(OC)c1	-6.45% (inactive)	
Cc1cc2c(s1)c1cnn(Cc3c(F)cccc3Cl)c(=O)c1n2C	-4.79% (inactive)	
COc1cccc(N2CC(NC(=O)/C=C\c3ccccc3)CC2=O)c1 (stereo not drawn)	-14.9% (inactive)	
Cc1ccccc1OCC(=O)Nc1c(C(=O)Nc2ccccc2F)oc2ccccc12	-2.65% (inactive)	
O=C(NCc1ccccc1)c1cccc(NC(=O)N2CCSc3ncccc32)c1	5.17% (inactive)	
O=C(NCCCO)C(=O)Nc1c2c(nn1-c1ccc(F)cc1)CSC2	-13.3% (inactive)	
O=C(CSc1nnc(CNC(=O)c2ccccc2)n1-c1ccc(F)cc1)Nc1ccccc1F	-0.673% (inactive)	
COc1ccccc1-c1ccnc2[nH]n(-c3ccccc3)c(=O)c12	-30.2% (inactive)	
O=c1cc(CO)oc(CN2CCC(Cc3ccccc3)CC2)c1O	-4.12% (inactive)	
COc1ccc(-c2noc(-c3ccc(N4CCN(c5ccccc5)CC4)c([N+](=O)[O-])c3)n2)cc1OC	-11.9% (inactive)	
COc1cc(OC)c(NC(=O)c2nc(-c3ccncc3)no2)cc1Cl	-1.64% (inactive)	
O=C(CC1Sc2ccccc2NC1=O)NNc1ccc(Cl)c(Cl)c1 (stereo not drawn)	-9.09% (inactive)	
O=C(CN1C(=O)/C(=C\c2ccc(C(F)(F)F)cc2)Sc2ccccc21)NCc1ccco1	-13.2% (inactive)	
O=C(CN1C(=O)/C(=C/c2ccccc2F)Sc2ccccc21)NCc1cccnc1		89.1 µM (active)

Compound	activity change, negative = inhibition	Potency
O=C(COc1ccccc1F)Nc1nc(-c2ccccn2)cs1		79.4 µM (active)
Cc1ccc(OCCCC(=O)Nc2ccc(N3CCOCC3)cc2)cc1	-9.46% (inactive)	
CC1=C(c2ccc(Cl)cc2)S(=O)(=O)N=C1N1CCN(c2cc(C)ccc2C)CC1	-15.2% (inactive)	
CCOc1ccccc1/C=N/NC(=O)CNC(=O)COc1ccccc1	-34.1% (inactive)	
COc1cccc(CNC(=O)c2ccc3c(c2)N(Cc2ccc(C(F)(F)F)cc2)C(=O)c2ccccc2S3)c1OC	-9.82% (inactive)	
O=C(N/N=C/c1cc(Cl)cc([N+](=O)[O-])c1O)C(O)(c1ccccc1)c1ccccc1		50.1 µM (active)
Cc1cc(C=O)c(C)n1-c1ccc(NC2CCCCC2)c([N+](=O)[O-])c1		17.8 µM (active)
O=C(NCC(c1ccco1)S(=O)(=O)c1cccs1)c1ccc(F)cc1 (stereo not drawn)	-13.7% (inactive)	
Cc1ccccc1CSc1nnc(-c2ccccn2)n1N		31.6 µM (active)
Cc1ccc(C)c(S(=O)(=O)N2CCN(C(=O)Nc3ccccc3)CC2)c1	-24% (inactive)	
Cc1cc(C)cc(NC(=O)c2cnc3sc(N4CCCC4)nn3c2=O)c1	-29.7% (inactive)	
CCN(CC)S(=O)(=O)c1ccc2c(c1)c(=O)c(C(=O)N1CCN(c3cccc(Cl)c3)CC1)cn2C	-31.3% (inactive)	
O=c1cc(CO)oc(C(Nc2cccc(C(F)(F)F)c2)c2ccccn2)c1O (stereo not drawn)		56.2 µM (active)
CO/N=C(\C(=O)N[C@@H]1C(=O)N2C(C(=O)O)=C(COC(C)=O)CS[C@H]12)c1csc(N)n1 (stereo in doubt)		inactive and 79.4 µM (active) and 56.2 µM (active)
CC(CNC(=O)Cn1cnc2c(OCc3ccccc3)ncnc21)c1ccccc1 (stereo not drawn)	-17.3% (inactive)	
CN(C)[C@@H]1C(=O)C(C(N)=O)=C(O)[C@@]2(O)C(=O)C3=C(O)c4c(O)ccc(Cl)c4[C@@H](O)[C@H]3C[C@@H]12		25.1 µM (active)
Cc1ccc(NC(=O)NNC(=O)c2sccc2-n2cccc2)cc1	-27% (inactive)	
Cc1ccc(N2C(=O)CC(Sc3ncn[nH]3)C2=O)cc1 (stereo not drawn)		28.2 µM (active)
CCC1=Nc2cc(C(=O)NCC(C)c3ccccc3)ccc2Sc2ccc(C)cc21 (stereo not drawn)	-12.7% (inactive)	
COCCCNCCOCCOc1ccc(Cl)cc1Br		1.78 µM (active)
CCOc1ccccc1NC(=O)C1CCCN(S(=O)(=O)c2cn(C)cn2)C1 (stereo not drawn)	-10.6% (inactive)	
Cc1n[nH]c(=O)n1-c1ccc(C(C)C)cc1	-2.28% (inactive)	
CCOC(=O)c1c(C)oc2nc(C)nc(N(CC(C)C)CC(C)C)c12	-5.5% (inactive)	
Cc1ccc(-n2c(N)c(C(=O)N3CCOCC3)sc2=S)c(C)c1		35.5 µM (active)
